Results taken from the supplement of paper PMC3334620.
Over roughly 33,000 sequences, “E-score (-0.5 to 0.5)” has its median near -0.054; the highest 2% begin near 0.39. What follows is part of a selection rich in the highest values, with near analogues and random picks from the rest.

target: Ylr278c (UniProt Q05854); experiment: PBM E-score (8-mer binding enrichment) (E-score (-0.5 to 0.5)); higher = stronger / more preferred TF binding; conditions: protein concentration: 200 nM; construct: GST-DNA-binding domain
Sequence of UniProt Q05854 (Q05854 whole entry, the tested form may be a part): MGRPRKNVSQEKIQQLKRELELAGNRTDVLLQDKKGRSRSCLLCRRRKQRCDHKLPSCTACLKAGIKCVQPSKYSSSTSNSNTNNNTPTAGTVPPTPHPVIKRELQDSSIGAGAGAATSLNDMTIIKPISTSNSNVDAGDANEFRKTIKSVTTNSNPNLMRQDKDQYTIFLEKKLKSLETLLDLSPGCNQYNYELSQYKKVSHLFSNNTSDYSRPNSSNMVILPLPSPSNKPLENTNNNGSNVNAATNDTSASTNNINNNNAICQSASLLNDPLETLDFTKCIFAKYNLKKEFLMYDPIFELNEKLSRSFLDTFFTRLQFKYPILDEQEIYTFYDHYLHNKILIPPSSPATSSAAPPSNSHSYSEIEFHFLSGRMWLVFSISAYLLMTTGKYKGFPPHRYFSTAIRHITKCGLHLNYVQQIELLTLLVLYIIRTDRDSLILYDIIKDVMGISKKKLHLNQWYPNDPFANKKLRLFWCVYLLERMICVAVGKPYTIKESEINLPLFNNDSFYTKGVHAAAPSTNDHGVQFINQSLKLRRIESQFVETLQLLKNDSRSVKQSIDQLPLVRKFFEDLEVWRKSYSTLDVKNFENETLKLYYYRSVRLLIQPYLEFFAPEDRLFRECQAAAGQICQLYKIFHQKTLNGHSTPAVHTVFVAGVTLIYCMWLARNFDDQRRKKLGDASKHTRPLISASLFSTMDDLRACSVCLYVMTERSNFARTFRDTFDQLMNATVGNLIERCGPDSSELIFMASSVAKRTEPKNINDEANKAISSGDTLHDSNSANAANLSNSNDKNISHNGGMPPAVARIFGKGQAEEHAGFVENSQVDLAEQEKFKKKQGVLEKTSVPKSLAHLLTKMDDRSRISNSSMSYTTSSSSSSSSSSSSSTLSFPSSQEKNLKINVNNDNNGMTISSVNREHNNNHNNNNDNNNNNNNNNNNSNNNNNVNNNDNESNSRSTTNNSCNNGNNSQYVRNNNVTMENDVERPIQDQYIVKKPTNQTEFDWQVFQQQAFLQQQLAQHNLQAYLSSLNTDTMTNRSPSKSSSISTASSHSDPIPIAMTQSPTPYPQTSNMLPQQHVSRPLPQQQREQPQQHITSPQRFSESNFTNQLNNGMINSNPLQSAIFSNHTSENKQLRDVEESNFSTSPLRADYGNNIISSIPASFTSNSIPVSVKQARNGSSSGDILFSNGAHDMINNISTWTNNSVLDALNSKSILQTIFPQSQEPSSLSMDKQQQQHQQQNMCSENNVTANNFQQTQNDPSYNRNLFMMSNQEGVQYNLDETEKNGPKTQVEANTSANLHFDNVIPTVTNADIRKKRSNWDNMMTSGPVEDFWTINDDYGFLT
Outline: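 Detection of bound protein used fluorescent anti-GST, with scans normalised by masliner. The proteins were GST-tagged yeast transcription factors applied at about 100-200 nM to universal all-10-mer Agilent arrays made double-stranded by primer extension. Each ungapped eight-base word, pooled with its reverse complement, was scored with an E-score from the Universal PBM Analysis Suite.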

Row | Sequence | PBM E-score
1 | ACTGTTCA | -0.122
2 | AAGCCGGC | 0.372
3 | CTGGCGGC | 0.207
4 | CTGTCCGA | 0.335
5 | ACGCAGAA | -0.0444
6 | CCCCCGAC | 0.228
7 | GAACTACC | 0.0269
8 | AATGGGCC | 0.0902
9 | CTCAGTCA | -0.282
10 | CCTCCGTA | 0.37
11 | AGGCCTTC | -0.221
12 | CGGCCTTC | 0.394
13 | AGGGAGAT | -0.207
14 | CCCCGGGA | 0.378
15 | CTCCGCCA | 0.391
16 | CGGAGCAG | 0.417
17 | CCTCCGTC | 0.351
18 | CTGCTTTA | 0.0716
19 | GCACCGGC | 0.264
20 | ATCCGACG | 0.367
21 | CCGGTATC | 0.32
22 | TACCAGGA | -0.0496
23 | CATCCGAC | 0.289
24 | CGGCGGAC | 0.411
25 | TAATCGTA | -0.186
26 | GGACTGAA | -0.00012

Row | Sequence | PBM E-score
27 | CCCGGGAA | 0.348
28 | CAGATCTA | -0.168
29 | ATACGGTG | 0.0149
30 | GCGGTGAC | 0.0764
31 | CATGCCGA | 0.217
32 | ACACGGAT | 0.199
33 | ACCCTAAG | -0.173
34 | CCCTAGTC | -0.368
35 | AACTTCCG | 0.433
36 | GTACTGGA | -0.156
37 | ACGACGCG | 0.0212
38 | GTAAAGAA | -0.0759
39 | ATATGCAA | -0.0841
40 | CGGAGCTC | 0.441
41 | ATCATGAT | -0.14
42 | TAACCGTA | -0.0936
43 | CGACGGAC | 0.337
44 | AATGCTTC | 0.0555
45 | CAACTCCA | 0.0206
46 | CCCAGTCA | -0.242
47 | ACGCCGAC | 0.343
48 | CGGAGCGC | 0.391
49 | TCCCGAAA | 0.238
50 | TGGAGGAA | -0.131
51 | AAACCTCC | 0.147
52 | AGGGAGCG | -0.14

Row | Sequence | PBM E-score
53 | ATCGCCAC | -0.0201
54 | ATCGCCGG | 0.421
55 | GAAGTTAC | 0.0322
56 | AGCGGAGC | 0.381
57 | CCGTTGAG | 0.0643
58 | ACCGGTAT | 0.277
59 | AACGCCGT | 0.272
60 | GCCATCGC | -0.0776
61 | CAGTCGGA | 0.357
62 | AGCTAAGC | -0.164
63 | GTACGGAA | 0.31
64 | CGGATCCC | 0.402
65 | AGCTAGAC | -0.174
66 | AGTCCCGG | 0.362
67 | ATGCTAGC | 0.00697
68 | CGGGGTTC | 0.401
69 | ATACGGAG | 0.425
70 | GATCGGAC | 0.434
71 | ATTCGGCG | 0.286
72 | CCTAGAAC | -0.0753
73 | CTCTTCTC | -0.106
74 | CAACCGGC | 0.27
75 | TCCGCTAA | 0.267
76 | CAACTCGG | 0.139
77 | GACCCGGC | 0.184
78 | CCGGAAAG | 0.319

Row | Sequence | PBM E-score
79 | AATCCGCA | 0.316
80 | CCCGGAAA | 0.429
81 | ATCCGAAA | 0.368
82 | CATCCCCA | -0.109
83 | CCGATCGG | 0.43
84 | CGTATATA | -0.111
85 | TCCGAGAA | 0.421
86 | GCCTCCGA | 0.398
87 | CCAGTAGC | 0.181
88 | AACCGCAC | -0.0338
89 | ATCTAGTG | -0.173
90 | CTGGATTC | -0.00018
91 | CGCCGGGA | 0.412
92 | CCAACAAA | -0.142
93 | AATCCCCG | 0.398
94 | GAGAAGAC | 0.0429
95 | CGAACTCC | 0.39
96 | AGTTCGGC | 0.185
97 | ATTCCGCA | 0.356
98 | ACAAAGCG | -0.0993
99 | GGCCGGTA | 0.261
100 | CCCGAGAA | 0.293
101 | AACATAGC | -0.0617
102 | GGGACTAA | -0.0466
103 | ACCTCCTG | -0.253
104 | AGCCCGGA | 0.448

Row | Sequence | PBM E-score
105 | TCTCCGCA | 0.407
106 | AAAGCTAT | -0.0422
107 | ATACGGAC | 0.242
108 | CCTAAACG | -0.0312
109 | ACGCTCCC | 0.0269
110 | ACGACCCC | 0.0131
111 | AGAGTCGC | -0.14
112 | CTGGGTCC | 0.0219
113 | GATCTAAA | 0.0142
114 | AGGCTCCA | -0.133
115 | ACTGAGAG | -0.25
116 | AATGCTGC | -0.0877
117 | ACGGAGTG | 0.401
118 | ATGCCGCC | 0.325
119 | CAGCGGAG | 0.408
120 | AAGCCCGG | 0.416
121 | CTCGATGA | -0.12
122 | CGAGCTGC | -0.00491
123 | AGCCGGAG | 0.455
124 | AACGGAAT | 0.379
125 | ACGCAGGA | -0.166
126 | ATCCGGAG | 0.486
127 | CGGACTCA | 0.384
128 | ATACCGGG | 0.334
129 | CGGAGCCG | 0.427
130 | GGGGAGAA | 0.0935

Row | Sequence | PBM E-score
131 | CCTTCGAG | -0.0791
132 | GTCACGGA | 0.401
133 | GTGGAGAA | -0.0956
134 | ACTAGAAG | -0.121
135 | CAGCTCCG | 0.426
136 | GGGAGCAC | 0.0245
137 | ATACTCCC | 0.243
138 | AAACGACC | -0.0492
139 | CGGGAGCA | 0.108
140 | CTGCAGCA | -0.151
141 | AACGCCAA | -0.0358
142 | ATCCCCCC | -0.298
143 | CCGCGGGC | 0.367
144 | AAGGTCCG | 0.426
145 | CTTTCGGC | 0.239
146 | AATCCCGG | 0.439
147 | CGGAGTAA | 0.468
148 | CTCCCAGC | -0.0468
149 | ATAGTCCG | 0.413
150 | CGGAGGCC | 0.42
151 | CATCCGGC | 0.354
152 | ATCTCGGG | 0.278
153 | CCCTTTCG | 0.116
154 | ACACTCCG | 0.398
155 | CCGGTCCA | 0.21
156 | ACAGGGCC | 0.0175

Row | Sequence | PBM E-score
157 | ACTAGCGA | -0.0813
158 | AGACCGGA | 0.335
159 | CAGGATTC | -0.11
160 | CTGAGTGC | -0.133
161 | TCGGGAAA | 0.35
162 | AATCCGGT | 0.442
163 | ACGGAATC | 0.32
164 | ACTCCAGC | -0.122
165 | ATGAAGCC | 0.0954
166 | GCTAGATA | -0.085
167 | GTTTCTGA | 0.0572
168 | GGAACGGA | 0.398
169 | CCACGGAG | 0.418
170 | CGCCGCAC | 0.222
171 | AATTAACA | -0.128
172 | ATCCGGTG | 0.408
173 | ATCCCGTG | 0.212
174 | AGCCGGAA | 0.43
175 | TAGGAGAA | -0.134
176 | CCGCCTCC | 0.283
177 | CCCCGACA | 0.301
178 | AACTTCCA | 0.0686
